According to PubChem BioAssay (NCATS):
Inconclusive results are not listed. Activity calls are given as the source filed them. Calls come from the whole dose curve; as a rule, active = well fitted curve in the direction sought with a large enough effect; inconclusive = small, poorly fitted or top-dose-only effect, or another doubt; inactive = no such curve, though single readings can be large; an effect the other way counts as inactive or inconclusive.

Assays:
CAOV3 = assay: Primary qHTS to identify gynecologic anti-cancer compounds using libraries of approved drugs and bioactive compounds (AID 1345084); conditions: Gynecologic cancer cell panel viability, ATPlite luminescence, 48 h; series mostly up to 57.5 µM; note: nearly all actives have a fitted effect of over 55% in size
Procedure, shortened: (§1)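 In this quantitative HTS, cell killing is estimated from loss of ATP-dependent luciferase light. Cells see five compound concentrations over a 48 h exposure.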

CASKI = assay: as above; conditions: Gynecologic cancer cell panel viability, ATPlite luminescence, 48 h; series mostly up to 57.5 µM
Procedure, shortened: as §1

Es-2 = assay: as above; conditions: Gynecologic cancer cell panel viability, ATPlite luminescence, 48 h; series mostly up to 57.5 µM
Procedure, shortened: as §1

HeLa = assay: as above; conditions: Gynecologic cancer cell panel viability, ATPlite luminescence, 48 h; series mostly up to 57.5 µM
Procedure, shortened: as §1

Hek293T = assay: as above; conditions: Gynecologic cancer cell panel viability, ATPlite luminescence, 48 h, control line for the selectivity index; series mostly up to 57.5 µM
Procedure, shortened: as §1

JEG-3 = assay: as above; conditions: Gynecologic cancer cell panel viability, ATPlite luminescence, 48 h; series mostly up to 57.5 µM
Procedure, shortened: as §1

OV90 = assay: as above; conditions: Gynecologic cancer cell panel viability, ATPlite luminescence, 48 h; series mostly up to 57.5 µM
Procedure, shortened: as §1

PA-1 = assay: as above; conditions: Gynecologic cancer cell panel viability, ATPlite luminescence, 48 h; series mostly up to 57.5 µM
Procedure, shortened: as §1

SKOV3 = assay: as above; conditions: Gynecologic cancer cell panel viability, ATPlite luminescence, 48 h; series mostly up to 57.5 µM
Procedure, shortened: as §1

Tov-21-G = assay: as above; conditions: Gynecologic cancer cell panel viability, ATPlite luminescence, 48 h; series mostly up to 57.5 µM
Procedure, shortened: as §1

Tov112D = assay: as above; conditions: Gynecologic cancer cell panel viability, ATPlite luminescence, 48 h; series mostly up to 57.5 µM
Procedure, shortened: as §1

[1] = Drug repurposing screens with cells derived from glioblastoma tumor samples (AID 1345199); conditions: GBM patient neurospheres viability, ATP luminescence, 48 h; note: nearly all actives have a fitted effect of over 40% in size
Procedure, shortened: (§2)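 Primary testing used CD133+ neurospheres from four GBM patients, seven concentrations, 48 h exposure and ATP-based viability; confirmation added three slower-growing patient lines.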

astro = assay: as above; conditions: viability, ATP luminescence, 48 h; series mostly up to 45.9 µM
Procedure, shortened: as §2

[2] = qHTS assay to identify inhibitors of the type 1 interferon - major histocompatibility complex class I in skeletal muscle: Counter screen cell viability and HiBit confirmation (AID 1347412); conditions: iHSKM muscle cells + IFN-b, HiBiT or CellTiter-Glo, 24 h; Potency: HiBiT unless noted; Viability, at 45.9 µM (top of the series); note: nearly all actives have a fitted effect of over 60% in size
Procedure, shortened: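 Human myoblast knock-in line, 4.0 ng/ml IFN-beta stimulation, 24 h compound treatment. Endpoints: HiBiT lytic luminescence (HLA-B level) and CellTiter Glo (ATP). Dosing 12 concentrations, 3-fold steps, 46 uM highest final.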

[3] = at 45.9 µM (top of the series), tumour line B
[4] = at 45.9 µM (top of the series), tumour line D
[5] = at 46 µM (top of the series), tumour line A
[6] = at 46.1 µM (top of the series), tumour line C
[7] = at 20 µM (top of the series), tumour line C
[8] = at 21.2 µM (top of the series), tumour line B
[9] = at 21.2 µM (top of the series), tumour line D
[10] = at 21.3 µM (top of the series), tumour line A
% is set by controls: 0 for no effect and ±100 for the full control effect.

Cc1c(C(N)=O)cc([N+](=O)[O-])cc1[N+](=O)[O-]
inactive: Potency (CAOV3) | Potency (CASKI) | Potency (Es-2) | Potency (HeLa) | Potency (Hek293T) | Potency (JEG-3) | Potency (OV90) | Potency (PA-1) | Potency (SKOV3) | Potency (Tov-21-G) | Potency (Tov112D) | activity, negative = cell killing [1, 3] -3.44% | activity, negative = cell killing [1, 4] -20.3% | activity, negative = cell killing [1, 5] -15.4% | activity, negative = cell killing [1, 6] 1.23% | Potency (astro)

COC(=O)[C@@H]1CC2=CC(=O)CC[C@]2(C)[C@@]23O[C@@H]2C[C@@]2(C)[C@@H](CC[C@@]24CCC(=O)O4)[C@H]13
inactive: Potency (CAOV3) | Potency (CASKI) | Potency (Es-2) | Potency (HeLa) | Potency (Hek293T) | Potency (JEG-3) | Potency (OV90) | Potency (PA-1) | Potency (SKOV3) | Potency (Tov-21-G) | Potency (Tov112D) | activity, negative = cell killing [1, 3] -3.02% | activity, negative = cell killing [1, 4] -20% | activity, negative = cell killing [1, 5] -25% | activity, negative = cell killing [1, 6] -18.4% | Potency (astro)

CCOC(=O)n1ccn(C)c1=S
inactive: Potency (CAOV3) | Potency (CASKI) | Potency (Es-2) | Potency (HeLa) | Potency (Hek293T) | Potency (JEG-3) | Potency (OV90) | Potency (PA-1) | Potency (SKOV3) | Potency (Tov-21-G) | Potency (Tov112D) | activity, negative = cell killing [1, 7] 6.23% | activity, negative = cell killing [1, 8] -8.85% | activity, negative = cell killing [1, 9] 1.59% | activity, negative = cell killing [1, 10] -18.4% | Potency (astro)

CN(C)CC/C=C1/c2ccccc2COc2ccc(CC(=O)O)cc21
inactive: Potency (CAOV3) | Potency (CASKI) | Potency (Es-2) | Potency (HeLa) | Potency (Hek293T) | Potency (JEG-3) | Potency (OV90) | Potency (PA-1) | Potency (SKOV3) | Potency (Tov-21-G) | Potency (Tov112D) | activity, negative = cell killing [1, 3] -11.5% | activity, negative = cell killing [1, 4] 1.66% | activity, negative = cell killing [1, 5] -15.4% | activity, negative = cell killing [1, 6] 4.5% | Potency (astro)

NCCCC[C@H](N[C@@H](CCc1ccccc1)C(=O)O)C(=O)N1CCC[C@H]1C(=O)O
inactive: Potency (CAOV3) | Potency (CASKI) | Potency (Es-2) | Potency (HeLa) | Potency (Hek293T) | Potency (JEG-3) | Potency (OV90) | Potency (PA-1) | Potency (SKOV3) | Potency (Tov-21-G) | Potency (Tov112D) | activity, negative = cell killing [1, 7] 16.9% | activity, negative = cell killing [1, 8] -0.103% | activity, negative = cell killing [1, 9] -3.03% | activity, negative = cell killing [1, 10] 10.9% | Potency (astro)

CN=C(NC#N)Nc1ccc(C2=NNC(=O)CC2C)cc1 (stereo not drawn)
inactive: Potency (CAOV3) | Potency (CASKI) | Potency (Es-2) | Potency (HeLa) | Potency (Hek293T) | Potency (JEG-3) | Potency (OV90) | Potency (PA-1) | Potency (SKOV3) | Potency (Tov-21-G) | Potency (Tov112D) | activity, negative = cell killing [1, 3] -9.56% | activity, negative = cell killing [1, 4] 17.5% | activity, negative = cell killing [1, 5] -26.1% | activity, negative = cell killing [1, 6] -22.3% | Potency (astro)

CCCCC(=O)O[C@]1(C(=O)CO)CC[C@H]2[C@@H]3CCC4=CC(=O)CC[C@]4(C)[C@H]3[C@@H](O)C[C@@]21C
inactive: Potency (CAOV3) | Potency (CASKI) | Potency (Es-2) | Potency (HeLa) | Potency (Hek293T) | Potency (JEG-3) | Potency (OV90) | Potency (PA-1) | Potency (SKOV3) | Potency (Tov-21-G) | Potency (Tov112D) | activity, negative = cell killing [1, 3] -13.9% | activity, negative = cell killing [1, 4] -13.5% | activity, negative = cell killing [1, 5] -14.6% | activity, negative = cell killing [1, 6] -22.7% | Potency (astro) | Potency [2]

CC1(C)O[C@@H]2C[C@H]3[C@@H]4C[C@H](F)C5=CC(=O)C=C[C@]5(C)[C@H]4[C@@H](O)C[C@]3(C)[C@]2(C(=O)CO)O1
inactive: Potency (CAOV3) | Potency (CASKI) | Potency (Es-2) | Potency (HeLa) | Potency (Hek293T) | Potency (JEG-3) | Potency (OV90) | Potency (PA-1) | Potency (SKOV3) | Potency (Tov-21-G) | Potency (Tov112D) | activity, negative = cell killing [1, 7] 3.76% | activity, negative = cell killing [1, 8] 2.57% | activity, negative = cell killing [1, 9] -8.48% | activity, negative = cell killing [1, 10] 19% | Potency (astro)

Cc1onc(-c2c(Cl)cccc2Cl)c1C(=O)N[C@@H]1C(=O)N2[C@@H]1SC(C)(C)[C@@H]2C(=O)O
inactive: Potency (CAOV3) | Potency (CASKI) | Potency (Es-2) | Potency (HeLa) | Potency (Hek293T) | Potency (JEG-3) | Potency (OV90) | Potency (PA-1) | Potency (SKOV3) | Potency (Tov-21-G) | Potency (Tov112D) | activity, negative = cell killing [1, 3] -4.57% | activity, negative = cell killing [1, 4] -12.2% | activity, negative = cell killing [1, 5] -8.27% | activity, negative = cell killing [1, 6] 12.2% | Potency (astro)

CCN1CCN(c2cc3c(cc2F)c(=O)c(C(=O)O)cn3C2CC2)CC1
inactive: Potency (CAOV3) | Potency (CASKI) | Potency (Es-2) | Potency (HeLa) | Potency (Hek293T) | Potency (JEG-3) | Potency (OV90) | Potency (PA-1) | Potency (SKOV3) | Potency (Tov-21-G) | Potency (Tov112D) | activity, negative = cell killing [1, 3] 9.67% | activity, negative = cell killing [1, 4] -1.9% | activity, negative = cell killing [1, 5] -9.98% | activity, negative = cell killing [1, 6] 17.2% | Potency (astro)

OCc1ccccc1O
inactive: Potency (CAOV3) | Potency (CASKI) | Potency (Es-2) | Potency (HeLa) | Potency (Hek293T) | Potency (JEG-3) | Potency (OV90) | Potency (PA-1) | Potency (SKOV3) | Potency (Tov-21-G) | Potency (Tov112D) | activity, negative = cell killing [1, 3] -10.5% | activity, negative = cell killing [1, 4] -12.8% | activity, negative = cell killing [1, 5] -23.4% | activity, negative = cell killing [1, 6] -1.35% | Potency (astro)

CCOc1ccc(NC(=O)CC(C)O)cc1 (stereo not drawn)
inactive: Potency (CAOV3) | Potency (CASKI) | Potency (Es-2) | Potency (HeLa) | Potency (Hek293T) | Potency (JEG-3) | Potency (OV90) | Potency (PA-1) | Potency (SKOV3) | Potency (Tov-21-G) | Potency (Tov112D) | activity, negative = cell killing [1, 3] -5.84% | activity, negative = cell killing [1, 4] -16.9% | activity, negative = cell killing [1, 5] -20.2% | activity, negative = cell killing [1, 6] -0.587% | Potency (astro)
